RE007 growth inh – less growth of the S. pombe RE007 Vpr strain; S. pombe RE007 Vpr strain, BacTiter-Glo ATP luminescence, 24 h; Potency, µM (top dose mostly 92.2 µM), without a hit: top-dose activity change, negative = less growth, most hits filed as inhibitors; actives 0.21% (n = 360,000); AID 651644; active means well fitted falling curve with a large enough effect; inconclusive means small, poorly fitted or top-dose-only effect; inactive means no such curve, though single readings can be large or run the other way; further: on the % scale 0 is the no-effect control and ±100 the full control effect; nearly all actives have a fitted effect of over 50% in size
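Fission yeast strain RE007, carrying one chromosomally integrated HIV-1 vpr copy, was seeded at OD 0.01 in PMG+AL medium with 23 nL pinned compound. After 24 h at 30 °C and 99% humidity, viability was read by BacTiter-Glo luminescence.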
NS1 function inh – inhibitors of influenza NS1 protein function | Potency, µM (top dose mostly 46.1 µM), for inactives: at the highest dose activity, positive = more growth | actives 0.4% (n = 270,000) | AID 2326; calls by dose curve; further: actives are rising curves; nearly all actives have a fitted effect of over 50% in size
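OD600 was taken as the measure of yeast growth restored by compound in an NS1-expressing S. cerevisiae strain. Cells had been washed out of glucose medium and diluted 1:100 into galactose -URA medium, pH 6.0.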
SARS PLP yeast – SARS-CoV PLP inhibition in yeast. AID 485353. S. cerevisiae expressing SARS-CoV PLpro, growth rescue. actives 0.19% (n = 330,000). Potency, µM (highest dose often 32.9 µM), for inactives: top-dose activity, positive = growth rescue, usual class: activators; calls by dose curve; further: 0% is about no effect; nearly all actives have a fitted effect of over 55% in size
LmPK inhibitor – blocks Leishmania mexicana pyruvate kinase activity. purified LmPK, Kinase-Glo ATP luminescence, 1 h. Potency, µM (titrated, usually from 57.5 µM), inactives show top-dose activity change, negative = inhibition, hits mostly inhibitors. actives 0.37% (n = 290,000); further: on the % scale 0 is the no-effect control and ±100 the full control effect
Target sequence (Q27686 whole entry, looked up): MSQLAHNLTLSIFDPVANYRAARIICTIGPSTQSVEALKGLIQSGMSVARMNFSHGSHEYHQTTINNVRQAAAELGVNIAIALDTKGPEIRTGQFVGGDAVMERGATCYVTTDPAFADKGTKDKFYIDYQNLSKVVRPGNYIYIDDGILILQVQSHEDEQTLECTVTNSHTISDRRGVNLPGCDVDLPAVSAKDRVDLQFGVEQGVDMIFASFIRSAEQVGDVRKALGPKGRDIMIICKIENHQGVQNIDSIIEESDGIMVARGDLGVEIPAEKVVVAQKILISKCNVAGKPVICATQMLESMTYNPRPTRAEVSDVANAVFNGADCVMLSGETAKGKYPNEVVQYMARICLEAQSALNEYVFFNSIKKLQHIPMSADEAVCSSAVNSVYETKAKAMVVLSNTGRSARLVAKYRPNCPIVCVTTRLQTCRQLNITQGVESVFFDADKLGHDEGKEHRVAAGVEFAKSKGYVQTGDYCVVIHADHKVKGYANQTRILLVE
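Pyruvate kinase activity monitored as ATP production (luciferase luminescence). Conditions: 0.1 nM enzyme, 0.5 mM PEP, 0.1 mM ADP, 1 h, RT; normalized against uninhibited and no-enzyme wells.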
Sm TGR inh – inhibitors of Schistosoma mansoni thioredoxin glutathione reductase; Potency, µM (titrated, usually from 114 µM), for inactives: at the highest dose activity change, negative = inhibition, actives largely listed as inhibitors; actives 3% (n = 360,000); AID 485364; Q962Y6; purified TGR, DTNB reduction, TNB absorbance 405 nm; further: on the % scale 0 is the no-effect control and ±100 the full control effect; nearly all actives have a fitted effect of over 60% in size
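TGR 20 nM + NADPH 100 uM (dispensed conc.), cpd preinc 15 min RT; start with NADPH (500 uM addition) then DTNB (15 mM addition). Kinetic TNB absorbance, 405 nm filter. Four-parameter Hill fit across titration.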
TbPYK inhibitor – T. brucei pyruvate kinase inhibition | Q57TT1 | TbPYK enzyme, Kinase-Glo Plus ATP luminescence, 45 min | Potency, µM (series often up to 76.8 µM), for the others: at the highest dose activity, negative = inhibition, most hits filed as inhibitors | actives 0.12% (n = 410,000) | AID 624173; further: on the % scale 0 is the no-effect control and ±100 the full control effect; nearly all actives have a fitted effect of over 50% in size
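ADP (130 uM final) triggers the TbPYK reaction after compound addition; incubation is 45 min at room temperature. Kinase-Glo Plus is then added and luminescence imaged. Normalized data are fitted to concentration-effect curves.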
Numbers without * were called inactive; ? = inconclusive; . = no result given; [ ] = another dose, or the depositor's remark. Sampled rows, rich in hits. Any-hit rate of the full collection: about 3.3%. Unless noted, the call rests on the fitted dose curve; in most records, active means well fitted curve in the direction sought with a large enough effect; inconclusive means small, poorly fitted or top-dose-only effect, or another doubt; inactive means no such curve, though single readings can be large; an effect the other way counts as inactive or inconclusive. Potency means the concentration at half of the fitted maximal effect.

SMILES | RE007 growth inh | NS1 function inh | SARS PLP yeast | LmPK inhibitor | Sm TGR inh | TbPYK inhibitor
Cc1cccc(NC(=O)CN2C(=O)S/C(=C\c3cc(C)n(C)c3C)C2=O)c1 | . | ? | 17% | -1% | ? | 0%
O=C(Oc1ccc2c(=O)c(Cl)coc2c1)c1cccnc1 | -6% | -116% | -4% | 1% | 32µM* | -2%
O=[N+]([O-])c1cc([N+](=O)[O-])c2nonc2c1Nc1ccc(O)cc1 | 8% | 26% | 11% | -16% | 32µM* | -13%
COc1ccc(C(=O)Nc2ccc(N3CCOCC3)cc2)cc1OC | ? | -5% | -3% | 16µM* | 24% | -31%
O=C(CCNC(=O)c1ccco1)NCc1ccc(F)cc1 | 38% | . | -1% | . | . | -14%
Cc1occc1C(=O)Nc1ccc2c(c1)OCCO2 | -15% | -43% | -17% | 13µM* | -2% | -17%
CC1CN(c2c(F)c(N)c3c(=O)c(C(=O)O)cn(C4CC4)c3c2F)CC(C)N1 (configuration not stated) | . | . | . | . | . | -6%
O=C(Cc1ccccc1)NCCc1csc2nc(-c3ccc(Cl)cc3)nn12 | . | . | . | . | 2% | 0%
COc1cc(Cl)c(S(=O)(=O)N2CCCC2)cc1Cl | -20% | 4% | 0% | 1% | ? | -1%
O=C(O)c1ccc(/C=N/N2CCN(C3c4ccccc4-c4ccccc43)CC2)cc1 | 17% | 0% | 1% | 22µM* | ? | -15%
O=C(Cc1ccccc1)NC1CCN(Cc2ccccc2)CC1 | -14% | -5% | -2% | 3% | 56% | 3%
CC1=C(C(=O)OCCBr)C(c2cccc3ccccc23)NC(=O)N1 (configuration not stated) | -2% | 4% | 0% | -3% | 40µM* | 2%
Cc1coc2cc3oc(=O)c(CCC(=O)NCc4ccc(Cl)cc4)c(C)c3cc12 | . | . | . | . | 3% | 2%
N#CC1=C(S)N(c2ccccc2)C(c2ccc(-c3cc(Cl)ccc3Cl)o2)NC1=O (configuration not stated) | 11% | 17% | -1% | 2% | -6% | 2%
Cc1nn2c(=O)cc(COC(=O)c3ccc(NC(=O)CCc4ccccc4)cc3)nc2s1 | . | . | . | . | -2% | -6%
CO/N=C(/CS(=O)(=O)c1ccc(C)cc1)c1ccc(OC)cc1 | -11% | -9% | -15% | 3% | 40µM* | -7%
O=C(N/C(=C/c1ccco1)C(=O)N1CCc2ccccc21)c1ccco1 | -3% | 9% | -5% | 1% | 32µM* | ?
O=C1c2cccc3c2[C@@H](CCC3)CN1[C@@H]1CN2CCC1CC2 | . | . | . | . | . | 1%
O=S(=O)(c1ccccc1)c1nc(-c2ccccc2)oc1N1CCCCC1 | 10% | 11% | 4% | 4% | 22µM* | 23%
COc1ccccc1/C=C/C=N/NC(=O)c1cc(-c2ccco2)[nH]n1 | 0% | 3% | 0% | 5% | 7.1µM* | -6%
COc1cc2c(c(OC)c1OC)-c1c(cc3c(c1OC)OCO3)C[C@@H](C)[C@](C)(O)C2 | . | . | . | . | . | -8%
Cc1cc(-c2nnc(-c3ccccc3)c(-c3ccccc3)n2)c(C)o1 | 0% | 4% | -3% | 0% | 6.3µM* | 4%
CCOC(=O)C1=C(CN2CCSCC2)NC(=O)NC1c1ccc2c(c1)OCO2 (configuration not stated) | -13% | . | 0% | -3% | 4% | -2%
Cc1ccc(NC(=O)Cn2c(CCC(=O)O)ccc2-c2cccs2)cc1Cl | 43% | . | -4% | 1% | 25µM* | -18%
COc1ccc(C(=O)/C=C/Sc2nc3ccccc3o2)cc1 | 13% | -6% | 0% | -5% | 0.32µM* | 2%
SMILES | RE007 growth inh | NS1 function inh | SARS PLP yeast | LmPK inhibitor | Sm TGR inh | TbPYK inhibitor
CN(C)c1ccc(C2C=C(c3ccc(Cl)cc3OC(F)F)Nc3ncnn32)cc1 (configuration not stated) | 5% | -54% | -8% | 4% | 22µM* | 4%
CC(=O)Nc1ccc(CN2CCN(CC=C(C)C)C(CCO)C2)cc1 (configuration not stated) | 1% | -2% | -1% | -6% | 1% | 7%
CNc1cc(Cl)c2nonc2c1[N+](=O)[O-] | ? | . | -33% | 5% | 0.45µM* | 3%
S=c1nc(-c2ccccc2)n(Cc2ccco2)c2c1CCCC2 | . | 0% | -4% | -1% | 35µM* | .
CCOC(=O)c1c(NC(=O)CSc2cn(CCNC(=O)c3ccc(OC)c(OC)c3)c3ccccc23)sc2c1CCCC2 | . | . | . | . | 10% | 0%
COCCCNC1=C(Cl)C(=O)c2ccccc2C1=O | ? | -9% | 0% | -11% | -32% | -6%
Cn1c(=O)c(=O)n(C)c2cc([N+](=O)[O-])c([N+](=O)[O-])cc21 | 9% | 0% | 4% | 3% | 20µM* | 1%
C#CCNC(=O)C1=C[C@@H](C(C)(C)C)C[C@@H](OCc2ccc(CO)cc2)O1 | 4% | 1% | 0% | 3% | 35µM* | 4%
CCn1c(=O)c2ccccc2n(Cc2cccc([N+](=O)[O-])c2)c1=O | 11% | -4% | -1% | -7% | 11% | -4%
Cc1nc2nc(SCC(=O)NCc3ccco3)nn2c(C)c1Cc1c(F)cccc1Cl | 28% | -8% | -1% | 3% | 50µM* | -5%
CCN=C1S/C(=C/c2ccc(-c3ccc(F)cc3)o2)C(=O)N1CC | -11% | -1% | 1% | -7% | 45µM* | 2%
COc1ccccc1NC(=O)C1=C(C)Nc2nc(SCc3ccccc3)nn2C1c1cccs1 (configuration not stated) | . | . | . | . | -11% | 0%
COc1ccc2nc(Cl)c(C3CC(c4ccco4)=NN3C(=O)CCCC(=O)O)cc2c1 (configuration not stated) | -8% | 6% | 0% | 1% | 8.9µM* | -22%
COCCNC(=O)CSc1nnc(-c2ccc(OC)c(OC)c2)c(-c2ccc(OC)c(OC)c2)n1 | . | . | . | . | 0% | 1%
O=C1Nc2ccccc2N=C(c2ccccc2)C1N1CCOCC1 (configuration not stated) | -6% | -17% | -7% | 0% | 1% | 5%
Cc1occc1C(=O)Nc1ccc2c(c1)CCC2 | ? | -93% | -25% | 13µM* | -25% | -21%
CCCNC(=O)Cn1nc(-c2ccc(C)c(C)c2)c2cnc3ccc(OC)cc3c21 | . | . | . | . | -11% | -3%
c1ccc(C[C@H]2CNCCN2CC2(c3ccccc3)CC2)cc1 | 11% | . | -11% | . | 45µM* | 4%
O=C1N/C(=C/c2ccco2)C(=O)N1Cc1ccccc1F | -18% | 17% | 23% | 1% | 56µM* | ?
C[C@H](CC(C#N)(c1ccccc1)c1ccccc1)N1CCCCC1 | . | -1% | . | . | . | .
CC1=CC(=C2C(=O)c3ccccc3C2=O)C=C(C)N1Cc1ccco1 | -13% | -43% | -13% | -8% | 40µM* | -10%
COc1cccc(C(=O)CN2CCN(S(=O)(=O)c3ccc(Br)cc3)CC2)c1 | 8% | -1% | 4% | 7% | 14µM* | 2%
C#CCOCCOCCOCCNc1nc(N2CCN(C(=O)CCCCCCCCCCNC(=O)[C@H]([C@@H](C)CC)n3cc(CCCCCN)nn3)CC2)nc(N2CCN(C(=O)CCCCCCCCCCNC(=O)[C@@H]([C@H](C)O)n3cc(C)nn3)CC2)n1 | 4% | . | 4% | . | -29% | -2%
COCc1cc(C)nc(NCCO)c1C#N | -11% | 17% | . | 2% | 0% | -4%
